Measurements reported in the supplement of paper PMC13380429.
Values without a mark were called inactive.

Tested on: Vero E6 infected with SARS-CoV-2
Experiment: inhibition of SARS-CoV-2 cytopathic effect; higher = more antiviral protection, active = above 15
Conditions: 48 h

Structure (SMILES)	inhibition of SARS-CoV-2 cytopathic effect (1 nM) [%]	inhibition of SARS-CoV-2 cytopathic effect (8.33 nM) [%]	inhibition of SARS-CoV-2 cytopathic effect (100 nM) [%]	inhibition of SARS-CoV-2 cytopathic effect (833.33 nM) [%]	inhibition of SARS-CoV-2 cytopathic effect (10000 nM)
Fc1ccc(Cl)cc1-c1nc(Nc2ccncc2)c2nccnc2n1	-0.85	0.45	-1.96	-3.87	-7.46%
Cc1cc(-c2ccc(CC(=O)Nc3ccc(-c4cccnc4)cc3)cc2)ccn1	-2.73	-2.58	-2.93	4.57	7.2%
N#Cc1cnc2c(Cl)cc(NCc3cn(CCN4CCCCCC4)nn3)cc2c1Nc1ccc(F)c(Cl)c1 [cot-inhibitor-1]	-0.74	2.31	-0.11	-2.18	-14%
O=C1c2ccccc2S(=O)(=O)N1CCCCN1CCN(c2ncccn2)CC1 [ipsapirone]	4.62	2.92	-3.31	1.74	0.15%
O=C(NCC1CCOCC1)c1cnc(Nc2ccc(Cl)cc2Cl)nc1C(F)(F)F	-0.74	0.36	0.86	1.5	3.56%
Cc1onc(-c2ccccc2)c1-c1ccc(S(N)(=O)=O)cc1 [valdecoxib]	0.48	-0.66	-0.48	3.3	0.55%
CCCC[C@H](NC(C)=O)C(=O)N[C@H]1CC(=O)NCCCC[C@@H](C(=O)O)NC(=O)[C@H](Cc2c[nH]c3ccccc23)NC(=O)[C@H](CCCNC(=N)N)NC(=O)[C@@H](Cc2ccccc2)NC(=O)[C@H](Cc2c[nH]cn2)NC1=O [bremelanotide]	1.27	-1.82	-0.14	-2.33	0.21%
CC[C@]1(O)C[C@@H]2CN(CCc3c([nH]c4ccccc34)[C@@](C(=O)OC)(c3cc4c(cc3OC)N(C)[C@H]3[C@@](O)(C(N)=O)[C@H](O)[C@]5(CC)C=CCN6CC[C@]43[C@@H]65)C2)C1 [vindesine]	0.4	0.16	-1.63	0.62	-2.18%
CC(=O)[C@H]1CC[C@H]2[C@@H]3C[C@H](C)C4=CC(=O)CC[C@]4(C)[C@H]3[C@@H](O)C[C@]12C [medrysone]	-0.04	1.55	-1.22	0.73	3.22%
O=C1NC(=O)/C(=C/c2ccc3c(c2)OC(F)(F)O3)S1	2.29	1.22	-6.83	-7.64	-7.56%
CCC(C/C=C/c1ccccc1)(c1ccccc1)N(C)CC1CC1 (stereo not given) [igmesine]	-0.08	0.01	-2.22	-1.63	6.93%
FC(F)(F)c1cc(CO[C@H]2CCCN[C@H]2c2ccccc2)cc(C(F)(F)F)c1	0.32	-2.69	-5.07	-6.64	18.1% (active)
Cc1cc(=O)[nH]c(=S)[nH]1 [methylthiouracil]	0.85	2.29	-0.49	1.73	-0.31%
CCOc1cc(C(C)(C)C)ccc1C1=N[C@@](C)(c2ccc(Cl)cc2)[C@@](C)(c2ccc(Cl)cc2)N1C(=O)N1CCN(CCCS(C)(=O)=O)CC1	-1.23	-0.35	1.86	1.64	5.99%
Nc1nc(=O)c2sc(=O)n([C@@H]3O[C@H](CO)[C@@H](O)[C@H]3O)c2[nH]1	2.96	0.81	-0.66	1.35	-1.43%
CN1Cc2c(N)cccc2C(c2ccccc2)C1 (stereo not given) [nomifensine]	0.22	1.01	2.41	1.13	0.73%
C/C=C1\NC(=O)[C@H]2CSSCC/C=C/[C@H](CC(=O)N[C@H](C(C)C)C(=O)N2)OC(=O)[C@H](C(C)C)NC1=O [romidepsin]	-1.04	0.79	-0.75	-16.6	-18%
